Screen size: about 360,000 compounds; about 1,300 (0.36%) were called active. The sample holds actives, similar compounds and a random draw of the others, so the mix is not that of the screen. Cut-off read from the data, not from the text of the source: active = inhibition above about 19%; inactive = the rest.

This assay has as its system T-cell receptor (TCR). Briefly: inhibitors of human TCR-CD3 interaction, primary screen, biochemical, fluorescence, TAMRA-labeled TCR probe (AID 651800).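 Note: recombinant mutant TCR 2C K166C tagged with TAMRA read by polarization; 0% = receptor in buffer alone and 100% = receptor with positive control.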 Conditions: at 9.4 µM, active compounds read high.
For orientation: inhibition means the relative decrease from the control value, in per cent. In the case of `COc1cc2ccc(C(C)=O)c(O)c2cc1OC`, the inhibition is -7.1% (inactive).
As for `CCOC(=O)C1CSCCS(=O)(=O)N1Cc1ccc(Cl)cc1` (stereo unspecified), the figure is -6.78% (inactive); as for `O=C(c1cc(-c2ccco2)nc2ccccc12)N(Cc1nnc(-c2ccc(Cl)cc2)o1)C1CC1`, -2.45% (inactive); as for `O=S(=O)(c1cccs1)N1CCCc2nc(-c3ccc(Br)cc3)ccc21`, 3.53% (inactive).
As for `COc1ccc(/C(=N\O)c2nccc3cc(OC)c(OC)cc23)cc1OC`, the figure is 37.5% (active).
As for `CSc1ccc(/C=N/N2CCN(Cc3ccccc3Cl)CC2)cc1`, the figure is -2.6% (inactive); as for `CC1(C)OC(=O)C2=C(CC(CCc3ccccc3)OC2c2ccc(Cl)cc2)O1` (stereo unspecified), 0.34% (inactive); as for `CC(=NNC(N)=O)c1ccc(Cl)c(-n2cccc2)c1`, -1.93% (inactive).
Regarding `C[C@H]1CN([C@@H](C)CO)C(=O)CCCn2nncc2CO[C@@H]1CN(C)C(=O)Nc1ccc(N2CCN(C)CC2)cc1`, the inhibition was 3.36% (inactive).
To `C=CCn1c(=O)c(C(=O)Nc2ncccc2O)c(O)c2ccccc21` belongs 29.1% (active).
To `O=C(O)Cn1cnc2c(NCc3ccccc3)ncnc21` belongs -4.94% (inactive); to `Cc1nn(Cc2ccc(Cl)cc2)c(Cl)c1/C=N/NC(=O)CNc1ccccc1F`, 4.16% (inactive); to `C[C@H](O)[C@@H]1CN2CCc3ccc(-c4ccc5c(c4)OCO5)cc3[C@@H]2C[C@@H]1N(C)C(=O)C1CCCCC1`, 8.65% (inactive).
As for `COC(=O)[C@]12C[C@H](CC(=O)NCc3ccc(C)o3)C(=O)N(CCC3=CCCCC3)C1=C[C@H](C(C)(C)C)O[C@@H]2C`, the figure is -1.26% (inactive).
With `Cc1ccc(NC(=O)N2c3ccccc3SC2c2ccco2)c(C)c1` (stereo unspecified), the inhibition is 1.82% (inactive).
As to `COC(=O)C1=C(C)N(Cc2cccc(C(F)(F)F)c2)C(=NCc2cccc(C(F)(F)F)c2)NC1c1ccccc1C(F)(F)F` (stereo unspecified), the inhibition was 7% (inactive).
As for `COc1ccc(C(=O)NCCSc2ccccc2C)cc1`, the figure is -0.19% (inactive).
As for `CSc1nc(N(C)NC(=O)c2cccc(C)c2)c2ccccc2n1`, the figure is -2.67% (inactive).
To `O=C(NC(=S)Nc1ccccc1C(=O)O)c1ccc(-c2ccc(Br)cc2)o1` belongs 4.88% (inactive); to `CN(C)CCNC(=O)C(C(=O)c1ccccc1)n1ccccc1=O` (stereo unspecified), 27.9% (active).
Turning to `Cc1cc(N2CCN(C(=O)OC(C)(C)C)C[C@H]2C)ccc1N1CCN(Cc2ccccc2)[C@H](C)C1`, the inhibition was -1.77% (inactive).
To `CN1C(=O)C(Br)(Br)CC1c1cccnc1` (stereo unspecified) belongs -8.3% (inactive); to `COc1cccc2cc(C(N)=O)/c(=N\NC(=O)c3ccccc3)oc12`, 6.06% (inactive).
As for `Cc1ccc(CNC(=O)Cc2cn(C)c3ccccc23)cc1`, the figure is 6.02% (inactive); as for `COc1ccccc1N(CC(=O)N/N=C(\C)c1ccccc1O)S(=O)(=O)c1ccc(C)cc1`, 26.6% (active).
As for `CC(Sc1nnc2c(n1)C1CCC2(C)C1(C)C)C(=O)Nc1ccccc1` (stereo unspecified), the figure is 1.84% (inactive); as for `COc1ccccc1C(CNC(=O)c1ccc(C)c(S(=O)(=O)N2CCCCC2)c1)N(C)C` (stereo unspecified), -9.01% (inactive).
`CC(NC(=O)c1ccccc1F)c1cccc2ccccc12` (stereo unspecified): the inhibition is -0.21% (inactive).
To `COc1ccc(CC(=O)N/N=C/c2cc([N+](=O)[O-])cc(Br)c2O)cc1` belongs 37.3% (active); to `COC(=O)c1ccc(-c2c(-c3ccccc3)ncc3cc(OC)c(OC)cc23)cc1`, -0.95% (inactive); to `COc1cccc(CC(=O)N2CCN(C(=O)C(=O)c3cccc(C(F)(F)F)c3)CC2)c1`, 0.68% (inactive).
As for `COc1ccc(CNS(=O)(=O)c2cc(Br)ccc2Br)cc1`, the figure is 1.49% (inactive).
Consider `Cc1cccc(C(=O)Nc2ccc3c(c2)C(=O)N(CC(C)C)C3=O)c1`, for which the inhibition is -1.41% (inactive).
To `CCOc1c(OC)cccc1C(=O)NCC1(c2ccccc2)CCCC1` belongs -3.45% (inactive); to `COC(=O)C1=C(C)N(Cc2ccc(C(F)(F)F)cc2)C(=NCc2ccc(C(F)(F)F)cc2)NC1c1cccc(Cl)c1` (stereo unspecified), 1.76% (inactive); to `Cc1ccc(Cc2cnc(N)s2)o1`, 20.7% (active).
As for `Cc1ccccc1C(=O)NNC(=O)CN1C(=O)c2ccccc2C1=O`, the figure is -5.72% (inactive).
As to `C[C@@H]1ON(C)[C@H]2C[C@H]3c4cc(N5CCOCC5)ccc4CCN3C[C@@H]12`, the inhibition was 7.02% (inactive).
As for `CC(C)(C)c1ccc(S(=O)(=O)NCC2CCN(C(=O)C(=O)c3cc4ccccc4o3)CC2)cc1`, the figure is -7.28% (inactive); as for `CN1CCN(/N=C/c2ccc(C#N)cc2)CC1`, 51.9% (active).
Take `CC(=O)Nc1ccc(NC(=O)[C@@H](NC(=O)c2cccc(C)c2)C(C)C)cc1`: the inhibition was 2.27% (inactive).
As for `COCCCNC(=O)C[C@H]1C[C@@]2(C(=O)OC)C(=C[C@H](C(C)(C)C)O[C@@H]2C)N(Cc2ccc3c(c2)OCO3)C1=O`, the figure is 3.16% (inactive); as for `COCc1[nH]nc2c1C(c1ccccc1)N(c1ccccc1)C2=O` (stereo unspecified), 5.26% (inactive).
On to `CCOC(=O)C1=C(C(=O)OCC)C2N(Cc3ccc(C#N)cc3)c3ccccc3[C@@]23C[C@@H](C(=O)OC)N(S(=O)(=O)c2ccc(F)cc2)C3=N1` (stereo partly specified), for which the inhibition is -0.94% (inactive).
As to `Nc1nc(CC(=O)CSc2ccc(Cl)cc2)nc(Nc2ccc(F)cc2)n1`, the inhibition was 4.84% (inactive).
For the molecule `O=C(NN=Cc1ccco1)C(=O)Nc1ccc(Cl)c([N+](=O)[O-])c1`, the inhibition is 3.53% (inactive).

The values are drawn from PubChem BioAssay AID651800 (The Scripps Research Institute Molecular Screening Center, 2012).
